Records with an inconclusive call do not appear. Unmarked numbers belong to inactive results. Calls of active or inactive are those of the source. Calls come from the whole dose curve; as a rule, active = well fitted activation curve with a large enough effect; inconclusive = small, poorly fitted or top-dose-only effect; inactive = no such curve, though single readings can be large or run the other way.
What follows are compounds tested against Relaxin receptor 1 (Homo sapiens) (UniProt Q9HBX9) (assay: qHTS Assay for Agonists of the Relaxin Receptor RXFP1: RXFP1 Hit Validation). Conditions: HEK293T-RXFP1 cAMP TR-FRET, 30 min; series mostly up to 45 µM; activation: at the top concentration.
Relaxin receptor 1 (Homo sapiens), sequence (Q9HBX9 whole entry, looked up): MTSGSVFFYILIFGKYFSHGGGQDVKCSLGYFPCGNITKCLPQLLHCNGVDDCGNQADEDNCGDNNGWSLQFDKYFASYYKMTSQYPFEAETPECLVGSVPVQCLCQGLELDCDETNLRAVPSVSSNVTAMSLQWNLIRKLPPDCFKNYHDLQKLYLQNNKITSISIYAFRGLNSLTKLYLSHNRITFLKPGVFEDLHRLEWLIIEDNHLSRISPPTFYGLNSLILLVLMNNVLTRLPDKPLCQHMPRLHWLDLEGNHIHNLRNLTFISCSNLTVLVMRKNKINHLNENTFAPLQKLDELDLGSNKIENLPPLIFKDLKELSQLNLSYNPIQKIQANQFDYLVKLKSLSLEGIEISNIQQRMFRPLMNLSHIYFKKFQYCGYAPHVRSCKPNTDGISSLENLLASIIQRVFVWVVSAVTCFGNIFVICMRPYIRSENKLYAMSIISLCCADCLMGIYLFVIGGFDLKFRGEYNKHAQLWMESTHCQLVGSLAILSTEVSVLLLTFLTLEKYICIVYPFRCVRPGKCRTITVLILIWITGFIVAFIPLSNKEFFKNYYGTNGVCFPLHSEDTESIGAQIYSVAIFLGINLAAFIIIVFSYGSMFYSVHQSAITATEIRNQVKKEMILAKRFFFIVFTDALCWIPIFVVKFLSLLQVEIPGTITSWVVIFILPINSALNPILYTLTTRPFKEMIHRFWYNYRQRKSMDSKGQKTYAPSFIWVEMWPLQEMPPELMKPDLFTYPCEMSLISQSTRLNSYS
Excerpt: NIH Chemical Genomics Center [NCGC] NIH Molecular Libraries Probe Production Centers Network [MLPCN] MLPCN Grant: R03 MH085705-01A1 Assay Submitter (PI): Alexander Agoulnik NCGC Assay Overview: The relaxin hormone is involved in the variety of biological functions in normal tissues and diseases. The role of relaxin is well-established in female reproduction and parturition, mammary gland and endometrial development, maintenance of myometrial quiescence during pregnancy. Relaxin signaling through its G protein-coupled receptor (GPCR) RXFP1 results in ECM remodeling through regulation of collagen deposition, cell invasiveness, proliferation and overall tissue homeostasis. […] Recombinant human relaxin (rhRlx) is currently being tested in clinical trials as a protective agent in congestive heart failure, in treating severe preeclampsia, and as an anti-fibrotic agent in systemic sclerosis. Upon relaxin binding RXFP1 activation leads to the activation of adenylate cyclase (AC) via Gs. cAMP will activate PKA, which phosphorylates many signaling proteins. Thus, detection of cAMP increase is an easy and reliable indication of relaxin receptor activation. To screen for agonists of the relaxin receptor, a HEK293T cell line stably transfected with RXFP1 was used. RXFP1 activation was assayed by changes in cAMP levels as detected with a time-resolved fluorescence energy transfer (TR-FRET) cAMP detection kit.
NCGC Assay Protocol Summary: This is a cell-based assay for cAMP second messenger response to screen for agonists of the RXFP1 receptor. The assay was conducted in the presence of a PDE4 inhibitor (Ro 20174). The cells were lysed and the cAMP levels were measured with a TR-FRET cAMP kit. Presence of cAMP in the cell lysate disrupts binding between the cryptate-labeled anti-cAMP and d2-labeled cAMP pair, leading to a decrease in the TR-FRET signal. Data were normalized to the controls for basal activity (buffer only) and 100% activity (29 nM porcine relaxin). The EC50 values were determined from concentration-response data modeled with the standard Hill equation 1536-well assay protocol for the HEK293 RXFP1 cAMP assay: (1) Add 3 ul HEK293 RXFP1 cell culture. 2000 cells/well in DMEM/F12, 10% FBS, 1x Pen/Strep (dispensed offline with MultiDrop Combi). (2) Incubate 16-24 hr at 37C, 5% CO2. (3) Add 1 ul 400uM Ro20174 in DPBS, 0.05% BSA, 0.005% Tween 20. (3) Add 23 nl compounds in DMSO solution. Final concentration was 0.5 - 58 uM. (4) Incubate 30 min at 37C, 5% CO2. (5) Add 1 ul cAMP-d2 in lysis buffer (HTRF cAMP HiRange kit, CisBio). (6) Add 1 ul anti-cAMP antibody-cryptate in lysis buffer (HTRF cAMP HiRange kit, CisBio). (7) Incubate 30 min at room temperature. […]
Note: nearly all actives have a fitted effect of over 65% in size.
Potency is the fitted concentration of half-maximal effect.
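Throughout, for activation: cAMP rise lowers the TR-FRET signal in lysed cells with PDE4 inhibitor present; 0% = buffer-only basal and 100% = 29 nM porcine relaxin.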

Row | Structure (SMILES) | Potency | activation
1 | CCNC(=O)[C@H]1O[C@@H](n2cnc3c(N)ncnc32)[C@H](O)[C@@H]1O | 0.308 µM (active) | –
2 | O=C(O)c1sc2cc(Cl)ccc2c1Cl | – | 26.2%
3 | CCC(Oc1cc(Cl)ccc1Cl)C(=O)N1CCC2(CC1)OCCO2 (centres undefined) | – | 3.75% [at 115 µM]
4 | Nc1ncc2[nH]cnc2n1 | 13.8 µM (active) | –

— PubChem BioAssay AID489012 (National Center for Advancing Translational Sciences (NCATS), 2010)
